Screens as filed in PubChem BioAssay.
Tau fil binding: binders of human tau filaments; 71,000 compounds, 2% hits; Potency, µM (top dose mostly 57.1 µM), for inactives: top-dose activity change, negative = inhibition; recombinant tau filaments, thioflavin S fluorescence, 15 h; filaments grown with octadecylsulfate alongside compound; P10636;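 also: actives lower thioflavin S fluorescence by blocking filaments or displacing dye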
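Recombinant tau protein (human, 1 uM final) plus 30 uM ODS in HEPES pH 7.4 with NaCl, DTT and thioflavine S. Compound present from the start; fluorescence at 510 nm after 15 h, 37 C.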
ERK AVP inh: blocks ERK signaling stimulated by vasopressin; HEK293-V1b, vasopressin-stimulated pERK AlphaScreen; Potency, µM (series often up to 57.5 µM), for the others: at the highest dose activity, negative = inhibition, most hits filed as inhibitors; 72,000 compounds, 0.99% hits; also: nearly all actives have a fitted effect of over 55% in size
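Overnight-seeded V1b-HEK293 cells in 1% FBS got compound, then vasopressin (25 nM final, 5 min, 37C), then lysis buffer. AlphaScreen detection of phospho-ERK; activity normalized to basal and full-stimulation controls.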
FLuc inh: inhibitors of firefly luciferase. purified firefly luciferase, luminescence, 8 min. Potency, µM (titrated, usually from 57.1 µM), without a hit: at the highest dose activity change, negative = inhibition, usual class: inhibitors. P08659. 72,000 compounds, 2.2% hits; also: nearly all actives have a fitted effect of over 40% in size
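qHTS concentration-response profiling: light output of P. pyralis luciferase with luciferin and 10 uM ATP, imidazole buffer pH 7.2. Read by luminescence after 8-min room-temperature incubation.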
15-hLO inh: 15-hLO (ALOX15) enzyme inhibition | P16050 | AID 887 | Potency, µM (doses to about 57.1 µM), for the others: at the highest dose activity change, negative = inhibition, usual class: inhibitors | 74,000 compounds, 1.4% hits | purified 15hLO-1, xylenol orange hydroperoxide absorbance; also: nearly all actives have a fitted effect of over 55% in size
Target sequence (P16050 whole entry, looked up): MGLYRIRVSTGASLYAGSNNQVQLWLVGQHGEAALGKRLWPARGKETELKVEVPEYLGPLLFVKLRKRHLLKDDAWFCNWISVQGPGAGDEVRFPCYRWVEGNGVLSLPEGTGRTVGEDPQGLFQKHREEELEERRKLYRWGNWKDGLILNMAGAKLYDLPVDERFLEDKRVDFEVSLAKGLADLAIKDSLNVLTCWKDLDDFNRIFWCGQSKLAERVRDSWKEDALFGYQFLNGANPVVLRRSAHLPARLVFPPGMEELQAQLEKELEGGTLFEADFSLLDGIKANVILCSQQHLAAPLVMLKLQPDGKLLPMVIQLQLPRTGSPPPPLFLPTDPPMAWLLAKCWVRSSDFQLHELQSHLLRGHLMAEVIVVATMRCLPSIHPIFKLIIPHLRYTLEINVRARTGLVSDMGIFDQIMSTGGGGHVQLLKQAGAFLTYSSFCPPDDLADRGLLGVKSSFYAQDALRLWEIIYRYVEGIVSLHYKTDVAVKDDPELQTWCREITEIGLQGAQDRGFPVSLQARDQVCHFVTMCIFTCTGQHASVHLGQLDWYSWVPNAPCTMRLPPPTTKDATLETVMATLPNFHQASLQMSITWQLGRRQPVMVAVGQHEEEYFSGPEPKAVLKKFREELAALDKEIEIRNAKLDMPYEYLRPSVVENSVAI
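Hydroperoxide formed from arachidonic acid (50 uM) by purified human 15hLO-1 (40 nM) oxidizes ferrous iron, and the ferric-xylenol orange complex is read at 573 versus 405 nm. Compounds were preincubated 15 min; reaction ran 6 min at room temperature.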
PK Bst: pyruvate kinase (B. stearothermophilus) modulation; AID 361; purified pyruvate kinase, luminescence ATP production; ribose 5-phosphate activator present at AC10; Potency, µM; 51,000 compounds, 1.2% hits; in the data active = potency below about 11 µM; inconclusive = mostly about 12 µM to 25 µM;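 the screen sought inhibitors and activators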;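 also: scaled between full activation by ribose 5 phosphate and full inhibition by luteolin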
Hsp90 Hop PPI: changes Hsp90-Hop TPR2A binding signal, up or down. AlphaScreen TPR2A-His6 binding biotin-Hsp90 C-terminal peptide. Potency, µM (top dose mostly 57 µM), for inactives: at the top dose activity change, negative = inhibition. 71,000 compounds, 0.44% hits; active = well fitted curve in either direction with a large enough effect; inconclusive = small, poorly fitted or top-dose-only effect, or another doubt
Numbers without * were called inactive; ! = not active in a repeat; [ ] = another dose, or the depositor's remark. An excerpt weighted towards active compounds, which were near 6.1% of everything screened. Unless noted, calls follow the shape of the dose curve; as a rule, active = well fitted curve in the direction sought with a large enough effect; inconclusive = small, poorly fitted or top-dose-only effect, or another doubt; inactive = no such curve, though single readings can be large; an effect the other way counts as inactive or inconclusive. Unless noted, % is scaled to controls: 0 for no effect and ±100 for the full control effect; potency is read from the fitted curve at half-maximal effect.

O=C(Nc1ccc2c(c1)OCCO2)c1ccc(Br)c(S(=O)(=O)N2CCOCC2)c1 was read as Tau fil binding -5%[11.4 µM], ERK AVP inh 7.9µM*, FLuc inh -12%, 15-hLO inh -3%[11.4 µM] and Hsp90 Hop PPI -19%[11 µM].
O=C(CN1C(=O)c2cccc3cccc1c23)Nc1ccc(S(=O)(=O)N2CCOCC2)cc1 was read as Tau fil binding -10%, ERK AVP inh 9%, FLuc inh 1%, 15-hLO inh -1%, PK Bst 10* and Hsp90 Hop PPI 26%.
O=C(c1ccco1)[C@@H]1[C@@H]2C(=O)N(c3ccc(F)cc3)C(=O)[C@@H]2C2c3ccccc3C=CN21 (stereo not given in full) was read as Tau fil binding 148%, ERK AVP inh -4%, FLuc inh -3%, 15-hLO inh -3%, PK Bst >57 and Hsp90 Hop PPI -9%.
`COc1cccc(C(=O)Nc2ccc(-c3nnc(-c4ccco4)o3)cc2)c1` gave FLuc inh -2%[25.5 µM] and PK Bst >26.
For C=CCn1c(N)c(C(=O)NCC2CCCO2)c2nc3ccccc3nc21 (stereo not given) the results were Tau fil binding 49%, ERK AVP inh -29%, FLuc inh 0%, 15-hLO inh -9%, PK Bst >57 and Hsp90 Hop PPI inconclusive.
`COc1ccccc1-c1nccc(N2CCN(C)CC2)n1` gave Tau fil binding 1%, ERK AVP inh 7%, FLuc inh 2%[2.29 µM], 15-hLO inh 11% and Hsp90 Hop PPI -6%.
Screening COc1cccc(-c2nc(-c3ccccn3)no2)c1OC returned Tau fil binding 0%, ERK AVP inh -29%, FLuc inh inconclusive, 15-hLO inh 8%, PK Bst inactive and Hsp90 Hop PPI 1%.
For CN1CCN(c2nc(-c3ccc(N(C)C)cc3)nc3ccccc23)CC1 the results were Tau fil binding 13µM*, ERK AVP inh 17%, FLuc inh -2%[2.29 µM], 15-hLO inh 2% and Hsp90 Hop PPI inconclusive.
O=C(Cc1ccccc1)Nc1nc(-c2cccs2)cs1 was read as Tau fil binding 6%, ERK AVP inh 24%, FLuc inh -26%, 15-hLO inh -28% and Hsp90 Hop PPI 8%.
O=C1C(=O)N(Cc2ccc(Cl)c(Cl)c2)c2ccccc21 was read as Tau fil binding 32µM*, ERK AVP inh -27%, FLuc inh 1%, 15-hLO inh 10µM* and Hsp90 Hop PPI -3%.
Screening CN1CCc2c(sc3c2C(=O)NC(c2ccc4c(c2)OCO4)N3)C1 (stereo not given) returned Tau fil binding inactive, ERK AVP inh 17%, FLuc inh -18%, 15-hLO inh inconclusive, PK Bst inactive and Hsp90 Hop PPI -3%.
`COc1cc(-c2cc(OC)c3c(C)oc(C)c3c(=O)c2)ccc1O` gave Tau fil binding -28%, ERK AVP inh inconclusive, FLuc inh 2%, 15-hLO inh 25µM*, PK Bst >57 and Hsp90 Hop PPI -12%.
Screening O=C(c1ccc(Cl)cc1)N1CCCCC(Sc2nnc(-c3ccc4c(c3)OCO4)o2)C1=O (stereo not given) returned Tau fil binding 11%, ERK AVP inh 2%, FLuc inh 13µM*, 15-hLO inh -7% and Hsp90 Hop PPI 4%.
For CNc1nc(N2CCc3ccccc32)ncc1F the results were Tau fil binding -7%, ERK AVP inh inconclusive, FLuc inh 16µM*, 15-hLO inh inconclusive, PK Bst inactive and Hsp90 Hop PPI -1%.
Cc1nc2cnc(Oc3cccc(Cl)c3)nc2n(CCc2ccccc2)c1=O was read as Tau fil binding 2%, ERK AVP inh 17%, FLuc inh 1%[11.4 µM], 15-hLO inh -6% and Hsp90 Hop PPI -3%.
For COc1ccc(-c2cc(N3CCCC3)n3ncnc3n2)cc1 the results were Tau fil binding 43%, ERK AVP inh 2%, FLuc inh 2%, 15-hLO inh -25%, PK Bst 9.2* and Hsp90 Hop PPI -2%.
For Cc1nnc(NC(=O)c2ccccc2Br)s1 the results were Tau fil binding -2%, ERK AVP inh 4%, FLuc inh -2%, 15-hLO inh 3%, PK Bst >57 and Hsp90 Hop PPI -2%.
For CC(C)CNC(=O)NC1C(NC(=O)NCC(C)C)N(C)C(=O)N1C (stereo not given) the results were Tau fil binding 1%, ERK AVP inh -5%, FLuc inh 5µM*, 15-hLO inh 2%, PK Bst 10* and Hsp90 Hop PPI -1%.
`CCOc1ccc(NS(=O)(=O)c2ccc3[nH]cc(C(=O)NC(C)CC)c(=O)c3c2)cc1` (stereo not given) gave Tau fil binding 3%, ERK AVP inh -13%, FLuc inh 4%, 15-hLO inh 25µM*, PK Bst >57 and Hsp90 Hop PPI -4%.
`CC(C(=O)NCc1ccc2c(c1)OCO2)N1c2cccc3cccc(c23)S1(=O)=O` (stereo not given) gave Tau fil binding -5%, ERK AVP inh 6%, FLuc inh -1%, 15-hLO inh -12%, PK Bst 0.94* and Hsp90 Hop PPI 15%.
Screening Cc1[nH]nc2c1C(c1ccccc1)C1=C(CC(C)(C)CC1=O)N2 (stereo not given) returned Tau fil binding 8%, ERK AVP inh 3%, FLuc inh -1%, 15-hLO inh 9%, PK Bst >57 and Hsp90 Hop PPI -2%.
O=C(CSc1nnc(-c2ccc(Cl)cc2)o1)N1CCN(c2ccccc2)CC1 was read as Tau fil binding 13µM*, ERK AVP inh 17%, FLuc inh -1%, 15-hLO inh -17%, PK Bst >57 and Hsp90 Hop PPI -4%.
For CCCCCNC(=O)C(C#N)c1nc2ccccc2nc1N1CCCC1 (stereo not given) the results were Tau fil binding -15%, ERK AVP inh -7%, FLuc inh 1%, 15-hLO inh 12%, PK Bst >57 and Hsp90 Hop PPI 0%.
COc1ccc(CCNc2ncnc3c2oc2ccccc23)cc1OC was read as Tau fil binding 24%, ERK AVP inh 32µM*, FLuc inh 1%, 15-hLO inh 8%, PK Bst inactive and Hsp90 Hop PPI 0%.
Screening CC(C)(C)c1ccc(-c2conc2N)cc1 returned Tau fil binding -17%, ERK AVP inh -6%, FLuc inh 10µM*, 15-hLO inh -6%, PK Bst inconclusive and Hsp90 Hop PPI -5%.
`N#Cc1ccsc1NC(=O)CSc1ncn[nH]1` gave Tau fil binding 1%, ERK AVP inh 12%, FLuc inh 3%, 15-hLO inh 6%, PK Bst >57 and Hsp90 Hop PPI -6%.
CO[C@]1(NC(=O)C(C(=O)O)c2ccc(O)cc2)C(=O)N2C(C(=O)O)=C(CSc3nnnn3C)COC21 (stereo not given in full) was read as ERK AVP inh 15% and 15-hLO inh 6%.
For N=C(N)SCCc1ccccn1 the results were Tau fil binding 1%[11.4 µM], ERK AVP inh 13%[11.5 µM], FLuc inh 0%[11.4 µM], 15-hLO inh 10%[11.4 µM] and Hsp90 Hop PPI 2%[11 µM].
Cc1[nH]n(-c2ccccc2)c(=O)c1-c1ccccc1 was read as Tau fil binding -4%, ERK AVP inh -27%, FLuc inh 0%, 15-hLO inh 4µM* and Hsp90 Hop PPI -7%.
`CCOC(=O)c1cnc2c(cnn2CC)c1NN=C(C)C` gave Tau fil binding inconclusive, ERK AVP inh inconclusive, FLuc inh -1%, 15-hLO inh 2%[25.6 µM] and Hsp90 Hop PPI 2%.
